Results: the antibiotic and cytotoxicity screens of Wong et al. (2023)
Hit rate of the full screen: of about 39,000 compounds, about 3,300 (8.5%) were called active. The list comes from a sample in which actives are over-represented; it also holds similar structures and randomly drawn compounds.

Each molecule was assayed on HepG2 (assay: cytotoxicity call (relative viability < 0.9)). Conditions: 10 µM.
In the case of `C[C@H](CO)N1C[C@H](C)[C@H](CN(C)S(=O)(=O)c2cn(C)cn2)Oc2ccc(N(C)C)cc2CC1=O`, the cytotoxicity call is reported as “inactive”. For `C[C@H]1CCCCO[C@H](CN(C)CC2CCCCC2)[C@@H](C)CN([C@@H](C)CO)C(=O)c2cc(NC(=O)C3CCCCC3)ccc2O1`, the cytotoxicity call was “active”. With `COc1ccc(NC(=O)Nc2ccc3c(c2)C(=O)N([C@@H](C)CO)C[C@H](C)[C@H](CN(C)Cc2ccc(C(F)(F)F)cc2)OCCCC[C@@H](C)O3)cc1` the cytotoxicity call was “inactive”. In the case of `Cc1ccc(S(=O)(=O)Nc2ccc3c(c2)CC(=O)N([C@H](C)CO)C[C@@H](C)[C@@H](CN(C)Cc2ccc(Oc4ccccc4)cc2)O3)cc1`, the cytotoxicity call is reported as “active”. For `CS(=O)(=O)N1C[C@H](O)COC[C@@H]2O[C@@H](CC(=O)NCc3ccccc3)CC[C@H]21`, the cytotoxicity call was “inactive”. For `COc1ccc([Si](C)(C)[C@H]2[C@H](CCO)O[C@@]3(C(=O)N(Cc4ccc(N5C(=O)c6cccc7cccc5c67)cc4)c4ccccc43)[C@@H]2C)cc1`, the cytotoxicity call was “active”. In the case of `c1ccc(-c2nn(-c3ccccc3)c3c2cnc2ccccc23)cc1`, the cytotoxicity call is reported as “active”. `C[C@H](CO)N1C[C@H](C)[C@H](CN(C)S(=O)(=O)c2cccs2)Oc2ncc(C#Cc3cccc(F)c3)cc2C1=O` was tested, and the cytotoxicity call was “inactive”. In the case of `Cc1noc(C)c1NC(=O)N(C)C[C@H]1Oc2ccc(NC(=O)Nc3ccc(C(F)(F)F)cc3)cc2CC(=O)N([C@@H](C)CO)C[C@@H]1C`, the cytotoxicity call is reported as “inactive”. `O=C(NCc1ccccc1)C1=C[C@H](c2ccc(Br)cc2)C[C@H](OCc2ccc(CO)cc2)O1` was tested, and the cytotoxicity call was “inactive”. In the case of `C[C@@H]1CN([C@@H](C)CO)C(=O)c2cccc(NS(C)(=O)=O)c2O[C@@H]1CN(C)C(=O)Nc1ccc(C(F)(F)F)cc1`, the cytotoxicity call is reported as “inactive”. `C[C@@H]1CN([C@@H](C)CO)C(=O)c2cc(C#CC3(O)CCCC3)cnc2O[C@H]1CN(C)C(=O)Nc1ccc2c(c1)OCO2` was tested, and the cytotoxicity call was “inactive”. In the case of `C[C@H]1CN([C@@H](C)CO)C(=O)c2c(c3ccccc3n2C)-c2ccccc2CO[C@@H]1CN(C)S(C)(=O)=O`, the cytotoxicity call is reported as “inactive”. For `CCC[C@@H](O)C#Cc1cnc2c(c1)C(=O)N([C@H](C)CO)C[C@H](C)[C@H](CN(C)S(=O)(=O)c1cccc(F)c1)O2`, the cytotoxicity call was “inactive”. `C[C@H](CO)N1C[C@H](C)[C@@H](CN(C)C(=O)C2CCOCC2)Oc2cc(-c3ccc(C(=O)N(C)C)cc3)ccc2S1(=O)=O` was tested, and the cytotoxicity call was “inactive”. In the case of `C[C@H]1CN([C@@H](C)CO)C(=O)c2cccc(NS(=O)(=O)c3cn(C)cn3)c2O[C@H]1CN(C)C(=O)NC1CCCCC1`, the cytotoxicity call is reported as “inactive”. In the case of `COc1ccc(NC(=O)N(C)C[C@H]2OCCCC[C@H](C)Oc3ccc(NS(=O)(=O)c4ccccc4)cc3C(=O)N([C@@H](C)CO)C[C@@H]2C)cc1`, the cytotoxicity call is reported as “inactive”. With `O=c1nc[nH]c2ncccc12` the cytotoxicity call was “inactive”. `C[C@H]1[C@H]([Si](C)(C)F)[C@@H](CCO)O[C@]12C(=O)N(Cc1cccc(N3C(=O)c4ccccc4Oc4ccccc43)c1)c1ccccc12` was tested, and the cytotoxicity call was “inactive”. For `Cc1noc(C)c1S(=O)(=O)N(C)C[C@H]1Oc2ccc(NC(=O)C3CCCCC3)cc2CC(=O)N([C@@H](C)CO)C[C@H]1C`, the cytotoxicity call was “inactive”. In the case of `COc1ccc([C@@H]([C@H](Cc2ccccc2)OC(C)=O)N2C[C@@H](OC(C)=O)[C@@H]3C(=NO[C@H]3c3ccccc3)[C@@H]2Cc2ccccc2)cc1`, the cytotoxicity call is reported as “inactive”. For `Cc1noc(C)c1C(=O)OCC(=O)NC1CC1`, the cytotoxicity call was “inactive”. For `C[C@H]1CN([C@@H](C)CO)C(=O)c2ccccc2-c2ccccc2CO[C@@H]1CN(C)C(=O)Nc1ccc(-c2ccccc2)cc1`, the cytotoxicity call was “inactive”. With `C[C@H](CO)N1C[C@H](C)[C@H](CN(C)C(=O)NC2CCCCC2)Oc2c(NS(=O)(=O)c3cn(C)cn3)cccc2C1=O` the cytotoxicity call was “inactive”. For `CN(C)CCCNC(=O)C[C@@H]1CC[C@@H]2[C@H](COC[C@H](O)CN2S(=O)(=O)c2ccccc2)O1`, the cytotoxicity call was “inactive”. For `COc1cc2ncnc(Nc3ccc(F)c(Cl)c3)c2cc1OCCCN1CCOCC1`, the cytotoxicity call was “active”. For `C=C1SC(Nc2c(C)cccc2C)=NC12CCCCC2`, the cytotoxicity call was “active”. For `C[C@H](CO)N1C[C@H](C)[C@@H](CN(C)Cc2ccc(-c3ccccc3)cc2)Oc2ccc(NC(=O)c3ccncc3)cc2C1=O`, the cytotoxicity call was “inactive”. For `NC[C@H](O)c1ccc(O)c(O)c1`, the cytotoxicity call was “active”. In the case of `C[C@@H]1CCCCO[C@@H](CN(C)C(=O)Nc2cccc3ccccc23)[C@H](C)CN([C@H](C)CO)C(=O)c2cc(NS(=O)(=O)c3ccccc3)ccc2O1`, the cytotoxicity call is reported as “active”. `C[C@@H]1CCCCO[C@H](CN(C)Cc2ccc(C(=O)O)cc2)[C@@H](C)CN([C@H](C)CO)C(=O)c2cc(NC(=O)Nc3ccc(F)cc3)ccc2O1` was tested, and the cytotoxicity call was “inactive”. With `C[C@@H]1CN([C@H](C)CO)C(=O)c2cc(NS(=O)(=O)c3ccc(Cl)cc3)ccc2O[C@H]1CN(C)Cc1ccc(Cl)c(Cl)c1` the cytotoxicity call was “inactive”. `C[C@@H]1CCCCO[C@@H](CN(C)C(=O)Nc2cccc3ccccc23)[C@H](C)CN([C@H](C)CO)C(=O)c2cc(NC(=O)C3CCCCC3)ccc2O1` was tested, and the cytotoxicity call was “active”. `C[C@@H]1CN([C@@H](C)CO)C(=O)Cc2cc(NS(=O)(=O)c3ccccc3)ccc2O[C@H]1CN(C)S(=O)(=O)c1cn(C)cn1` was tested, and the cytotoxicity call was “inactive”. For `C[C@H](CO)N1C[C@H](C)[C@H](CN(C)Cc2ccc(C(=O)Nc3ccccc3N)cc2)Oc2c(NC(=O)Nc3ccccc3)cccc2C1=O`, the cytotoxicity call was “inactive”. `COCC#Cc1ccc2c(c1)O[C@H](CN(C)C(=O)CN(C)C)[C@H](C)CN([C@H](C)CO)S2(=O)=O` was tested, and the cytotoxicity call was “inactive”. In the case of `COCCOC(=O)N1C(=O)[C@@]2(c3cc(C#CCCO)ccc31)[C@H](C(=O)N1CCc3cc(OC)c(OC)cc3C1)[C@H]1C(=O)O[C@H](c3ccccc3)[C@H](c3ccccc3)N1[C@@H]2c1ccccc1OCCO`, the cytotoxicity call is reported as “active”. With `COc1ccc(CN(C)C[C@H]2OCCCC[C@@H](C)Oc3ccc(NC(=O)Nc4ccc5c(c4)OCO5)cc3C(=O)N([C@H](C)CO)C[C@@H]2C)cc1` the cytotoxicity call was “inactive”. `O=C(C[C@@H]1C[C@H]2c3cc(NC(=O)C4CCOCC4)ccc3O[C@H]2[C@H](CO)O1)NCc1cc(F)ccc1F` was tested, and the cytotoxicity call was “inactive”. For `CNCC(O)c1ccc(O)c(O)c1.O=C(O)C(O)C(O)C(=O)O` (stereo not drawn), the cytotoxicity call was “active”. With `Cc1ccc(S(=O)(=O)Nc2ccc3c(c2)C(=O)N([C@@H](C)CO)C[C@@H](C)[C@@H](CN(C)S(=O)(=O)c2c(C)noc2C)O3)cc1` the cytotoxicity call was “inactive”. With `C[C@H](CO)N1C[C@H](C)[C@@H](CN(C)Cc2ccc(Cl)c(Cl)c2)Oc2ccc(NC(=O)Nc3cccc4ccccc34)cc2CC1=O` the cytotoxicity call was “inactive”. For `COc1ccc(NC(=O)Nc2ccc3c(c2)C(=O)N([C@@H](C)CO)C[C@H](C)[C@H](CN(C)S(=O)(=O)c2ccc(OC)cc2)OCCCC[C@@H](C)O3)cc1`, the cytotoxicity call was “inactive”. `C[C@H](CO)N1C[C@H](C)[C@H](CN(C)C(=O)CCCN(C)C)OCCCC[C@H](C)Oc2ccc(NC(=O)Nc3ccc(F)cc3)cc2C1=O` was tested, and the cytotoxicity call was “inactive”. For `CCSc1cccc2cccnc12`, the cytotoxicity call was “inactive”. For `c1ccc2c(CSc3nc4ccccc4s3)cccc2c1`, the cytotoxicity call was “inactive”. For `C[C@@H]1CN([C@@H](C)CO)C(=O)Cc2cc(NC(=O)Nc3ccc(C(F)(F)F)cc3)ccc2O[C@H]1CN(C)C(=O)Nc1ccc(C(F)(F)F)cc1`, the cytotoxicity call was “active”. With `CC(C)(C)OC(=O)C[C@H]1C/C=C/CC[C@H](Cc2ccc(F)cc2)C(=O)O[C@H](c2ccccc2)CNC1=O` the cytotoxicity call was “inactive”. With `COc1ccc(C#Cc2ccc3c(c2)[C@H]2[C@H](CCN2C(=O)Nc2ccc(C(F)(F)F)cc2)[C@H](CO)N3C)cc1` the cytotoxicity call was “inactive”. For `COc1cc2c(N3CCN(C(=O)Nc4ccc(OC(C)C)cc4)CC3)ncnc2cc1OCCCN1CCCCC1`, the cytotoxicity call was “inactive”. For `CC[C@H]1OC(=O)[C@H](C)[C@@H](O[C@H]2C[C@@](C)(OC)[C@@H](O)[C@H](C)O2)[C@H](C)[C@@H](O[C@@H]2O[C@H](C)C[C@H](N(C)C)[C@H]2O)[C@](C)(O)C[C@@H](C)C(=O)[C@H](C)[C@@H](O)[C@]1(C)O`, the cytotoxicity call was “active”. For `COc1ccc(COCC23Oc4ccccc4[C@H]([C@H]2CO)n2c(c4c(c(C(C)=O)c2=O)C(=O)N(C)C4=O)N3C)cc1`, the cytotoxicity call was “inactive”. `C[C@@H]1CCCCO[C@H](CN(C)C(=O)Nc2ccc(C(F)(F)F)cc2)[C@@H](C)CN([C@@H](C)CO)C(=O)c2cc(NS(=O)(=O)c3ccc(F)cc3)ccc2O1` was tested, and the cytotoxicity call was “inactive”. `CC(C)NC(=O)N(C)C[C@@H]1Oc2ccc(NC(=O)Cn3cnnn3)cc2C(=O)N([C@H](C)CO)C[C@H]1C` was tested, and the cytotoxicity call was “inactive”. In the case of `COC(=O)C=Cc1cc(OC)c(OC)c(OC)c1`, the cytotoxicity call is reported as “inactive”. With `CC(C)NC(=O)N[C@H]1C=C[C@H](CC(=O)NCCCN(C)C)O[C@H]1CO` the cytotoxicity call was “inactive”. `CO[C@H]1C[C@@H]2CC[C@@H](C)[C@@](O)(O2)C(=O)C(=O)N2CCCC[C@H]2C(=O)O[C@H]([C@H](C)C[C@@H]2CC[C@@H](OCCO)[C@H](OC)C2)CC(=O)[C@H](C)/C=C(\C)[C@@H](O)[C@@H](OC)C(=O)[C@H](C)C[C@H](C)/C=C/C=C/C=C/1C` was tested, and the cytotoxicity call was “inactive”. For `Cc1ccc(S(=O)(=O)Nc2ccc3c(c2)C(=O)N([C@H](C)CO)C[C@@H](C)[C@H](CN(C)C(=O)Cc2ccccc2)OCCCC[C@@H](C)O3)cc1`, the cytotoxicity call was “inactive”. With `C[C@H]1CCCCO[C@H](CN(C)Cc2ccc(C(F)(F)F)cc2)[C@@H](C)CN([C@@H](C)CO)C(=O)c2cc(NC(=O)CCC(F)(F)F)ccc2O1` the cytotoxicity call was “active”. `CCNC(=O)C[C@@H]1CC[C@H]2[C@@H](COc3ccc(NS(=O)(=O)c4ccccc4C)cc3C(=O)N2C)O1` was tested, and the cytotoxicity call was “inactive”. `C[C@@H]1CN([C@@H](C)CO)C(=O)c2cc(NC(=O)Nc3ccc(F)cc3)ccc2O[C@@H](C)CCCCO[C@H]1CN(C)S(=O)(=O)c1ccccc1` was tested, and the cytotoxicity call was “inactive”. In the case of `CC(C)NC(=O)Nc1ccc2c(c1)C(=O)N([C@@H](C)CO)C[C@H](C)[C@@H](CN(C)S(=O)(=O)c1ccc(F)cc1)O2`, the cytotoxicity call is reported as “inactive”. For `C[C@H]1CN([C@@H](C)CO)C(=O)Cc2cc(NC(=O)CCCCCC(=O)Nc3ccccc3N)ccc2O[C@@H]1CN(C)Cc1ccc(C(F)(F)F)cc1`, the cytotoxicity call was “inactive”. In the case of `COCC(=O)NC1CCN(C2CCNCC2)CC1`, the cytotoxicity call is reported as “inactive”. With `Cc1noc(C)c1NC(=O)Nc1ccc2c(c1)C(=O)N([C@@H](C)CO)C[C@@H](C)[C@@H](CN(C)Cc1ccc(C(F)(F)F)cc1)O2` the cytotoxicity call was “inactive”. In the case of `C[C@@H]1CN([C@@H](C)CO)C(=O)c2cc(NS(=O)(=O)c3ccc(Cl)cc3)ccc2O[C@@H](C)CCCCO[C@H]1CN(C)Cc1ccccc1`, the cytotoxicity call is reported as “inactive”. With `COc1ccc(S(=O)(=O)Nc2ccc3c(c2)C(=O)N([C@@H](C)CO)C[C@@H](C)[C@@H](CN(C)C(=O)Nc2c(C)noc2C)OCCCC[C@@H](C)O3)cc1` the cytotoxicity call was “inactive”. `CCNC(=O)C[C@H]1CC[C@H]2[C@@H](COC[C@@H](O)CN2C(=O)Nc2c(C)noc2C)O1` was tested, and the cytotoxicity call was “inactive”. `O=C(Nn1cnnc1)c1ccccc1` was tested, and the cytotoxicity call was “inactive”. `CN(C)CC(=O)N[C@@H]1CC[C@H](CCNC(=O)C2CC2)O[C@@H]1CO` was tested, and the cytotoxicity call was “inactive”. With `C[C@H]1CN([C@@H](C)CO)C(=O)c2cc(NC(=O)Nc3ccc(C(F)(F)F)cc3)ccc2O[C@@H]1CN(C)CC1CCCCC1` the cytotoxicity call was “inactive”. `c1cnc2c(SCc3nc4ccccc4s3)cccc2c1` was tested, and the cytotoxicity call was “active”. With `Cc1ccc(S(=O)(=O)N(C)C[C@@H]2Oc3ccc(NC(=O)Cn4cnnn4)cc3C(=O)N([C@@H](C)CO)C[C@@H]2C)cc1` the cytotoxicity call was “inactive”.
